TDP1 inh – TDP1 (human) enzyme inhibition; recombinant TDP1, AlphaScreen DNA substrate cleavage; AID 485290; Q9NUW8; Potency, µM (titrated, usually from 130 µM), actives largely listed as inhibitors; 350,000 tested, 0.28% active; note: nearly all actives have a fitted effect of over 40% in size
Target sequence (Q9NUW8 whole entry, looked up): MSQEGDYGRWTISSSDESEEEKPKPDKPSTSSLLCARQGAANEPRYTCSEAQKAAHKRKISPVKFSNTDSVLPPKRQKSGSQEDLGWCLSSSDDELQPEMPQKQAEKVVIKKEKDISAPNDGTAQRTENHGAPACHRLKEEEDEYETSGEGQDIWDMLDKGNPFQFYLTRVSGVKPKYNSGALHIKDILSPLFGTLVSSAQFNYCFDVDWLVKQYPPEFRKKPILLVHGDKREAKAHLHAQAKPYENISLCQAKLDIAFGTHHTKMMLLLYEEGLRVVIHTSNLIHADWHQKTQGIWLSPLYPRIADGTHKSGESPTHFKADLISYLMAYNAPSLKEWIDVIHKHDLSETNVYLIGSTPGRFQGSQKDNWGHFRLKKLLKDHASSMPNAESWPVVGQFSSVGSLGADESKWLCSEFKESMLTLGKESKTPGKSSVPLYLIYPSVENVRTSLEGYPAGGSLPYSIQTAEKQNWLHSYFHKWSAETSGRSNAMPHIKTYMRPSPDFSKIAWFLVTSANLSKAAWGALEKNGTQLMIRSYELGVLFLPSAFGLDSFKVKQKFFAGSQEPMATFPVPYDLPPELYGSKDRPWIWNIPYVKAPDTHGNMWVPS
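Compounds were preincubated with Tdp1 (1 nM final) for 15 min at room temperature before substrate (15 nM final) started a 5 min reaction; beads (10 ug/ml final) were then added for 10 min before AlphaScreen detection.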
DT40 TDP1 no CPT – qHTS for Inhibitors of human tyrosyl-DNA phosphodiesterase 1 (TDP1): qHTS in cells in absence of CPT; DT40 Tdp1-/- hTDP1 cells, no CPT, ATP luminescence, 48 h; Potency, µM (top dose mostly 46.2 µM), hits mostly inhibitors; 420,000 tested, 15% active; note: nearly all actives have a fitted effect of over 55% in size
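Stably hTDP1-transfected Tdp1-null chicken DT40 cells were treated with library compounds minus camptothecin and grown for at least 48 hr at 37 °C, after which cellular ATP was quantified by luminescence.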
VP16 counter – counter-screen for ROR gamma inhibitors: Gal4-VP16 reporter. 310,000 tested, 3.5% active. Drosophila S2 Gal4-VP16 UAS-luciferase, luminescence, 20 h. Potency, µM (series often up to 53.6 µM), hits mostly inhibitors;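 note: Gal4-VP16 expression switched on by copper sulfate through the metallothionein promoter; nearly all actives have a fitted effect of over 50% in size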
RORgamma inh – blocks mouse ROR gamma transcriptional activity | 310,000 tested, 5.4% active | Drosophila S2 Gal4-RORgamma UAS-luciferase reporter, 20 h | P51450 | Potency, µM (top dose mostly 53.6 µM), usual class: inhibitors | AID 2551; note: nearly all actives have a fitted effect of over 60% in size
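Drosophila S2 cells stably expressing Gal4-DBD/mouse RORγ fusion under metallothionein promoter plus UAS-luciferase; compound 1 h, then 700 uM CuSO4 induction for 20 h at ambient temperature; inhibition read as reduced luminescence.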
TDP1 cell CPT – growth inhibition of DT40 Tdp1-/-;hTDP1 cells with camptothecin (screen for TDP1 inhibitors) | Potency, µM (highest dose often 46.2 µM), actives largely listed as inhibitors | chicken DT40 Tdp1-/-;hTDP1 cells + 20 nM CPT, ATP luminescence, 48 h | 420,000 tested, 12% active | AID 686979; note: nearly all actives have a fitted effect of over 55% in size
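Chicken DT40 Tdp1-/- cells stably complemented with human TDP1 were seeded at 400 cells/well in medium containing 20 nM camptothecin, exposed to pin-transferred compounds, and grown at 37 °C for at least 48 hr. Viability was read as ATP luminescence.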
A number is an active result; [ ] = dose if it differs, or a comment. This is a sample that favours compounds with a hit; in the whole collection about 19% have one here. Calls come from the whole dose curve; as a rule, active = well fitted curve in the direction sought with a large enough effect; inconclusive = small, poorly fitted or top-dose-only effect, or another doubt; inactive = no such curve, though single readings can be large; an effect the other way counts as inactive or inconclusive.

Results for Cc1cc(Nc2cccc(C(F)(F)F)c2)nc2ccc(NC(=O)Cc3ccc(Cl)cc3)cc12 ?
TDP1 inh: inactive; DT40 TDP1 no CPT: 23µM; TDP1 cell CPT: inconclusive

What do the screens show for `CCCCCS(=O)(=O)c1oc(-c2cccs2)nc1S(=O)(=O)c1ccc(C)cc1`?
TDP1 inh: inactive; DT40 TDP1 no CPT: 3.7µM; TDP1 cell CPT: 4.6µM

Results for CCN(C(=O)CSc1nnc(Cn2nnc3ccccc32)o1)c1nc(-c2ccccc2)cs1 ?
TDP1 inh: inactive; DT40 TDP1 no CPT: inconclusive; VP16 counter: inactive; RORgamma inh: inactive; TDP1 cell CPT: 23µM

How did CCN1CCN(C(=O)c2ccc3c(=O)n(C4CCCC4)c(=S)[nH]c3c2)CC1 do in these assays?
TDP1 inh: inactive; DT40 TDP1 no CPT: inconclusive; VP16 counter: 14.1µM; RORgamma inh: 7.08µM; TDP1 cell CPT: inactive

What do the screens show for `COc1ccccc1CNC(=O)Cn1c(=O)oc2cc(S(=O)(=O)N3CCCC3)ccc21`?
TDP1 inh: inactive; DT40 TDP1 no CPT: 29µM; VP16 counter: inactive; RORgamma inh: inactive; TDP1 cell CPT: 13µM

How did CCc1ccc(OCC(=O)Nc2ccc3[nH]ncc3c2)cc1 do in these assays?
TDP1 inh: inactive; DT40 TDP1 no CPT: inactive; VP16 counter: inactive; RORgamma inh: inactive; TDP1 cell CPT: inconclusive

What do the screens show for `CC(CNc1ccccc1O)C(=O)O` (centres undefined)?
DT40 TDP1 no CPT: 26µM; VP16 counter: inactive; RORgamma inh: inactive; TDP1 cell CPT: inconclusive

How did Cn1c(N)c(C(=O)c2ccc(C#N)cc2)c(=O)n(C)c1=O do in these assays?
TDP1 inh: inactive; DT40 TDP1 no CPT: inactive; VP16 counter: inactive; RORgamma inh: inactive; TDP1 cell CPT: inactive

What do the screens show for `CN(C)c1ccnc(-n2cccc2/C=N/OCc2cccc(F)c2)c1C#N`?
TDP1 inh: inactive; DT40 TDP1 no CPT: inconclusive; VP16 counter: inactive; RORgamma inh: inactive; TDP1 cell CPT: inactive

How did O=c1c(Cl)c(Cl)cnn1Cc1ccccc1Cl do in these assays?
TDP1 inh: inactive; DT40 TDP1 no CPT: 1µM; VP16 counter: inconclusive; RORgamma inh: 1.1µM; TDP1 cell CPT: 2.6µM

How did CCc1ccc(N/C(SCc2cccc(F)c2)=C(/C#N)C(=O)NCc2ccco2)cc1 do in these assays?
TDP1 inh: inactive; DT40 TDP1 no CPT: inconclusive; VP16 counter: 6.3µM; RORgamma inh: 1.6µM; TDP1 cell CPT: inconclusive

How did COc1ccc(-c2cc(=O)c3c(O)cc(O)cc3o2)cc1 do in these assays?
TDP1 inh: inactive; DT40 TDP1 no CPT: 24µM; VP16 counter: inactive; RORgamma inh: inconclusive; TDP1 cell CPT: inconclusive

What do the screens show for `COc1ccc(C(CNC(=O)c2ccc(-c3nc4ccccc4s3)o2)N2CCCC2)cc1` (centres undefined)?
TDP1 inh: inactive; DT40 TDP1 no CPT: 20.6µM; TDP1 cell CPT: 23.1µM

Results for COc1ccc(C(=O)C[n+]2ccc(N(C)C)cc2)cc1 ?
TDP1 inh: inactive; DT40 TDP1 no CPT: 16µM; VP16 counter: inactive; RORgamma inh: inactive; TDP1 cell CPT: inconclusive

How did O=C(CSc1nnc2ccccn12)c1ccc2c(c1)OCCO2 do in these assays?
TDP1 inh: inactive; DT40 TDP1 no CPT: inactive; VP16 counter: inconclusive; RORgamma inh: 12.6µM; TDP1 cell CPT: inactive

How did CCc1ccc(-c2cc(C)no2)cc1S(=O)(=O)Nc1ccccn1 do in these assays?
TDP1 inh: inactive; DT40 TDP1 no CPT: inactive; VP16 counter: inactive; RORgamma inh: inactive; TDP1 cell CPT: inactive

How did Cc1ccc(-n2c3c(cc(C(=O)NCc4ccco4)c2=O)C(=O)CC(C)(C)C3)cc1 do in these assays?
TDP1 inh: inactive; DT40 TDP1 no CPT: inconclusive; VP16 counter: inconclusive; RORgamma inh: inactive; TDP1 cell CPT: inactive

What do the screens show for `O=C(Nc1ccc(N2CCN(c3ccc(C(F)(F)F)cn3)CC2)nc1)c1cccs1`?
TDP1 inh: inactive; DT40 TDP1 no CPT: inactive; VP16 counter: inactive; RORgamma inh: inactive; TDP1 cell CPT: inactive

How did CC(C)C1=CC2=CCC3C(C)(C(=O)O)CCCC3(C)C2CC1 (centres undefined) (tested in a mixture with another compound) do in these assays?
TDP1 inh: inactive; VP16 counter: inactive; RORgamma inh: inactive

How did CCOC(=O)c1[nH]c(C)c(C(=O)Nc2ccc3c(c2)OCCO3)c1C do in these assays?
TDP1 inh: inactive; DT40 TDP1 no CPT: inactive; VP16 counter: inactive; RORgamma inh: inactive; TDP1 cell CPT: inactive

How did C/C(CCc1ccccc1)=N\NC(=O)CCc1ccccc1 do in these assays?
TDP1 inh: inactive; DT40 TDP1 no CPT: inactive; VP16 counter: inactive; RORgamma inh: inactive; TDP1 cell CPT: inactive

High-throughput results deposited in PubChem by National Center for Advancing Translational Sciences (NCATS).
